Measurements published in PMC7862700, “An all-to-all approach to the identification of sequence-specific readers for epigenetic DNA modifications on cytosine”.

How the values were obtained:
Assay in all cases: DAPPL (digital affinity profiling via proximity ligation, sequencing); 10 mM Tris-HCl pH 7.5, 50 mM NaCl, 1 mM DTT, 4% glycerol, room temperature, 30 min; GST-TFs on glutathione beads, 16-mer random dsDNA library, 0.1% formaldehyde crosslink after washing; high values mean tight binding
Conditions in all cases: protein: recombinant; tags: N-terminal GST; dsDNA, one strand shown
ERF = target: T1, ERF (Homo sapiens, UniProt P50548 1-548)
T1 sequence: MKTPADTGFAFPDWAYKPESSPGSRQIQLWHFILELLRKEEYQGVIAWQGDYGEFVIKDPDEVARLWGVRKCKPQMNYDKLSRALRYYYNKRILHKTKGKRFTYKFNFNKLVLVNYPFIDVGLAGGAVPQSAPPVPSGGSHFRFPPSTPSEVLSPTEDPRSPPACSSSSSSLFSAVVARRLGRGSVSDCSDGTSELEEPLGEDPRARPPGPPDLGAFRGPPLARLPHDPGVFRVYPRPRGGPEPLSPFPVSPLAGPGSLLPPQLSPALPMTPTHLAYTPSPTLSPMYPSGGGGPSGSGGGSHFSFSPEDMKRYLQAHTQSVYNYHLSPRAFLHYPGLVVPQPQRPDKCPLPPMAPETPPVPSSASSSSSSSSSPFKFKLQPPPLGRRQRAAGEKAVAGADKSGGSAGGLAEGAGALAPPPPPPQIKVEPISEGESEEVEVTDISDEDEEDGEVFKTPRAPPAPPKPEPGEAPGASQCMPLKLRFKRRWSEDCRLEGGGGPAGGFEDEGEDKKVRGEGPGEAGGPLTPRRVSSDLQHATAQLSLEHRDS
Outline: (§1)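 Yeast served to express human transcription factors as GST fusions, which were then captured on glutathione beads and labelled with DNA barcodes. Pooled with a tag-only sample, they were incubated with 200 nmole of a 16-mer random double-stranded DNA library for 30 min at room temperature in Tris/NaCl/DTT/glycerol buffer, washed, crosslinked with 0.1% formaldehyde, ligated by proximity, amplified by PCR and sequenced. Dividing each hexamer's read frequency for a factor by its frequency for the tag-only sample gives the binding signal.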

ETV3L = target: T2, ETV3L (Homo sapiens, UniProt Q6ZN32 1-361)
T2 sequence: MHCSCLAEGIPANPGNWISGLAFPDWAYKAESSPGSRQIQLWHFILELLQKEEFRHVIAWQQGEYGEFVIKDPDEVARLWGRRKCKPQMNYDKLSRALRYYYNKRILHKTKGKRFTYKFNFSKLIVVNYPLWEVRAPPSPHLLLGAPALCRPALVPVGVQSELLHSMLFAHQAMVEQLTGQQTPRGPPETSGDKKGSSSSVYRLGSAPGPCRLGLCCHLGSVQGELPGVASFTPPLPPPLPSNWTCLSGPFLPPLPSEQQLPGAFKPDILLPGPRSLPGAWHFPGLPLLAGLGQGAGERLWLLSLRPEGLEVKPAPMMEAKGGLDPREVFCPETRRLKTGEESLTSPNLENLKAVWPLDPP
Outline: as §1

ETS2 = target: T3, ETS2 (Homo sapiens, UniProt P15036 1-469)
T3 sequence: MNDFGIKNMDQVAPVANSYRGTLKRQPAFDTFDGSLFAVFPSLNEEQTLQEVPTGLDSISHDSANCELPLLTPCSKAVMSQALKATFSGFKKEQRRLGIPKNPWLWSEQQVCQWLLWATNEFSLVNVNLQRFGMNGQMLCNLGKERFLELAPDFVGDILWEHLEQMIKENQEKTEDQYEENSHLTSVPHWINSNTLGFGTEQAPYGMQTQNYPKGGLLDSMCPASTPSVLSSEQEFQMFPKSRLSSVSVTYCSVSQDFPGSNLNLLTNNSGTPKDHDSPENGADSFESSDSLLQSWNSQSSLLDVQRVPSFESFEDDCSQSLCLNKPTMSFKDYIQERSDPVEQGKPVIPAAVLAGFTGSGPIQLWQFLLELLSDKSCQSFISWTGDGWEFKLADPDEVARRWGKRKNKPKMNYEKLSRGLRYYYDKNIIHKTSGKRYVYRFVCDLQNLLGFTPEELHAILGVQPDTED
Outline: as §1

SPDEF = target: T4, SPDEF (Homo sapiens, UniProt O95238 1-335)
T4 sequence: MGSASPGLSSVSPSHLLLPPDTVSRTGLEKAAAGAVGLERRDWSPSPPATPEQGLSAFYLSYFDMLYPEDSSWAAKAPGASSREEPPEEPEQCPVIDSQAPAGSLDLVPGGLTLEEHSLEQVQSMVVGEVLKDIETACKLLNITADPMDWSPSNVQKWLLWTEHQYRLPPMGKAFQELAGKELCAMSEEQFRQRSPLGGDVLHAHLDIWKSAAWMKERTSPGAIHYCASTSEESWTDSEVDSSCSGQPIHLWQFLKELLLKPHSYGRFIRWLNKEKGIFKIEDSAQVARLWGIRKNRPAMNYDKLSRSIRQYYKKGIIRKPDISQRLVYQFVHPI
Outline: as §1

ETV7 = target: T5, ETV7 (Homo sapiens, UniProt Q9Y603 1-341)
T5 sequence: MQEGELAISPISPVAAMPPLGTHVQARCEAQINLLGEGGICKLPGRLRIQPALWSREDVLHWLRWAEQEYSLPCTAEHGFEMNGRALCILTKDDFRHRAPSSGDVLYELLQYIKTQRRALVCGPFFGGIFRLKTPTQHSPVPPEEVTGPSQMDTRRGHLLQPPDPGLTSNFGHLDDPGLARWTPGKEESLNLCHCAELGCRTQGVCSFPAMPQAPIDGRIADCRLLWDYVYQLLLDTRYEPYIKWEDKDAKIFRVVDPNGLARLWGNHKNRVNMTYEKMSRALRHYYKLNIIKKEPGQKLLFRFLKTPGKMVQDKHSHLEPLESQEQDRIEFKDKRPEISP
Outline: as §1

ELF5 = target: T6, ELF5 (Homo sapiens, UniProt Q9UKW6-2 1-255)
T6 sequence: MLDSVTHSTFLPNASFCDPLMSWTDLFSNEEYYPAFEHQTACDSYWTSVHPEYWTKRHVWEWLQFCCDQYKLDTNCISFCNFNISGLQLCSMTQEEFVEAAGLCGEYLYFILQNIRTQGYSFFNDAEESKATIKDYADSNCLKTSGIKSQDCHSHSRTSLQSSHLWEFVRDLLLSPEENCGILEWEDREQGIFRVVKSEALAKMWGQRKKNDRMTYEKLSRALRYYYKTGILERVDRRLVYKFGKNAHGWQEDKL
Outline: as §1

ETV3 = target: T7, ETV3 (Homo sapiens, UniProt P41162-2 1-143)
T7 sequence: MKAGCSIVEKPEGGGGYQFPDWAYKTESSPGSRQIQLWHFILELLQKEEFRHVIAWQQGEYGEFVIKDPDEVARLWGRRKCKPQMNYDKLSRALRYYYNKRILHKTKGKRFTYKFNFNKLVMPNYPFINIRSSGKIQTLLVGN
Outline: as §1

ETV6 = ETV6 (Homo sapiens, UniProt P41212 1-452)
Outline: as §1

Chain of ETV6 (P41212 whole entry): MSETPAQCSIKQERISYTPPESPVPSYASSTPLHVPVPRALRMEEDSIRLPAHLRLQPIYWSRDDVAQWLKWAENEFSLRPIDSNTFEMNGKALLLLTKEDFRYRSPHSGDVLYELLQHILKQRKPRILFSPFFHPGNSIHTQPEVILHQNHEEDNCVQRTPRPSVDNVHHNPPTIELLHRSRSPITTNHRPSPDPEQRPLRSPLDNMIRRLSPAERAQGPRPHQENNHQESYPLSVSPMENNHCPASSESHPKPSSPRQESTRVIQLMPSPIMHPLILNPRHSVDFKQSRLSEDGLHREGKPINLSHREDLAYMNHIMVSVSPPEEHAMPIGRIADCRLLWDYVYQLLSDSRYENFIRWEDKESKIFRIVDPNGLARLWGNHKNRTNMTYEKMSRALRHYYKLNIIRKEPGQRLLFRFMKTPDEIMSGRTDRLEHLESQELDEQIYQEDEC

Sequence | binding signal (ERF) | binding signal (ETV3L) | binding signal (ETS2) | binding signal (SPDEF) | binding signal (ETV7) | binding signal (ELF5) | binding signal (ETV3) | binding signal (ETV6)
CCCATC | 1.25 fold enrichment (6-mer frequency, TF over GST control) | 1.15 fold enrichment (6-mer frequency, TF over GST control) | 1.22 fold enrichment (6-mer frequency, TF over GST control) | 1.07 fold enrichment (6-mer frequency, TF over GST control) | 1.08 fold enrichment (6-mer frequency, TF over GST control) | 1.21 fold enrichment (6-mer frequency, TF over GST control) | 1.14 fold enrichment (6-mer frequency, TF over GST control) | 1.1 fold enrichment (6-mer frequency, TF over GST control)
AATAGA | 1.19 fold enrichment (6-mer frequency, TF over GST control) | 1.16 fold enrichment (6-mer frequency, TF over GST control) | 1.1 fold enrichment (6-mer frequency, TF over GST control) | 1.05 fold enrichment (6-mer frequency, TF over GST control) | 1.17 fold enrichment (6-mer frequency, TF over GST control) | 1.11 fold enrichment (6-mer frequency, TF over GST control) | 1.09 fold enrichment (6-mer frequency, TF over GST control) | 1.17 fold enrichment (6-mer frequency, TF over GST control)
TTTTGA | 1.15 fold enrichment (6-mer frequency, TF over GST control) | 1.07 fold enrichment (6-mer frequency, TF over GST control) | 1.07 fold enrichment (6-mer frequency, TF over GST control) | 1.05 fold enrichment (6-mer frequency, TF over GST control) | 1.02 fold enrichment (6-mer frequency, TF over GST control) | 1 fold enrichment (6-mer frequency, TF over GST control) | 1.03 fold enrichment (6-mer frequency, TF over GST control) | 1.04 fold enrichment (6-mer frequency, TF over GST control)
ATGTCC | 1.36 fold enrichment (6-mer frequency, TF over GST control) | 1.7 fold enrichment (6-mer frequency, TF over GST control) | 1.58 fold enrichment (6-mer frequency, TF over GST control) | 2.05 fold enrichment (6-mer frequency, TF over GST control) | 1.71 fold enrichment (6-mer frequency, TF over GST control) | 1.65 fold enrichment (6-mer frequency, TF over GST control) | 1.8 fold enrichment (6-mer frequency, TF over GST control) | 1.57 fold enrichment (6-mer frequency, TF over GST control)
ACAAAA | 1.18 fold enrichment (6-mer frequency, TF over GST control) | 1.2 fold enrichment (6-mer frequency, TF over GST control) | 1.2 fold enrichment (6-mer frequency, TF over GST control) | 1.11 fold enrichment (6-mer frequency, TF over GST control) | 1.15 fold enrichment (6-mer frequency, TF over GST control) | 1.21 fold enrichment (6-mer frequency, TF over GST control) | 1.13 fold enrichment (6-mer frequency, TF over GST control) | 1.17 fold enrichment (6-mer frequency, TF over GST control)
GTTTGA | 1.23 fold enrichment (6-mer frequency, TF over GST control) | 1.11 fold enrichment (6-mer frequency, TF over GST control) | 1.26 fold enrichment (6-mer frequency, TF over GST control) | 1.11 fold enrichment (6-mer frequency, TF over GST control) | 1.24 fold enrichment (6-mer frequency, TF over GST control) | 1.17 fold enrichment (6-mer frequency, TF over GST control) | 1.24 fold enrichment (6-mer frequency, TF over GST control) | 1.28 fold enrichment (6-mer frequency, TF over GST control)
GATGGT | 1.22 fold enrichment (6-mer frequency, TF over GST control) | 1.19 fold enrichment (6-mer frequency, TF over GST control) | 1.13 fold enrichment (6-mer frequency, TF over GST control) | 1.04 fold enrichment (6-mer frequency, TF over GST control) | 1.06 fold enrichment (6-mer frequency, TF over GST control) | 1.08 fold enrichment (6-mer frequency, TF over GST control) | 1.12 fold enrichment (6-mer frequency, TF over GST control) | 1.1 fold enrichment (6-mer frequency, TF over GST control)
TCTCGC | 1.75 fold enrichment (6-mer frequency, TF over GST control) | 1.81 fold enrichment (6-mer frequency, TF over GST control) | 1.91 fold enrichment (6-mer frequency, TF over GST control) | 1.63 fold enrichment (6-mer frequency, TF over GST control) | 1.68 fold enrichment (6-mer frequency, TF over GST control) | 1.71 fold enrichment (6-mer frequency, TF over GST control) | 1.79 fold enrichment (6-mer frequency, TF over GST control) | 1.62 fold enrichment (6-mer frequency, TF over GST control)
ACAACT | 1.4 fold enrichment (6-mer frequency, TF over GST control) | 1.36 fold enrichment (6-mer frequency, TF over GST control) | 1.39 fold enrichment (6-mer frequency, TF over GST control) | 1.43 fold enrichment (6-mer frequency, TF over GST control) | 1.14 fold enrichment (6-mer frequency, TF over GST control) | 1.36 fold enrichment (6-mer frequency, TF over GST control) | 1.35 fold enrichment (6-mer frequency, TF over GST control) | 1.34 fold enrichment (6-mer frequency, TF over GST control)
GATGCG | 1.17 fold enrichment (6-mer frequency, TF over GST control) | 1.25 fold enrichment (6-mer frequency, TF over GST control) | 1.2 fold enrichment (6-mer frequency, TF over GST control) | 1.25 fold enrichment (6-mer frequency, TF over GST control) | 1.22 fold enrichment (6-mer frequency, TF over GST control) | 1.1 fold enrichment (6-mer frequency, TF over GST control) | 1.23 fold enrichment (6-mer frequency, TF over GST control) | 1.12 fold enrichment (6-mer frequency, TF over GST control)
TCTATA | 1.15 fold enrichment (6-mer frequency, TF over GST control) | 1.09 fold enrichment (6-mer frequency, TF over GST control) | 1.2 fold enrichment (6-mer frequency, TF over GST control) | 1.15 fold enrichment (6-mer frequency, TF over GST control) | 1.1 fold enrichment (6-mer frequency, TF over GST control) | 1.08 fold enrichment (6-mer frequency, TF over GST control) | 1.06 fold enrichment (6-mer frequency, TF over GST control) | 1.07 fold enrichment (6-mer frequency, TF over GST control)
ACGTAA | 1.12 fold enrichment (6-mer frequency, TF over GST control) | 1.09 fold enrichment (6-mer frequency, TF over GST control) | 1.08 fold enrichment (6-mer frequency, TF over GST control) | 1.11 fold enrichment (6-mer frequency, TF over GST control) | 1.08 fold enrichment (6-mer frequency, TF over GST control) | 1.09 fold enrichment (6-mer frequency, TF over GST control) | 1.17 fold enrichment (6-mer frequency, TF over GST control) | 1.07 fold enrichment (6-mer frequency, TF over GST control)
ACCCAC | 1.2 fold enrichment (6-mer frequency, TF over GST control) | 1.02 fold enrichment (6-mer frequency, TF over GST control) | 1.15 fold enrichment (6-mer frequency, TF over GST control) | 1.21 fold enrichment (6-mer frequency, TF over GST control) | 1.18 fold enrichment (6-mer frequency, TF over GST control) | 1.19 fold enrichment (6-mer frequency, TF over GST control) | 1.13 fold enrichment (6-mer frequency, TF over GST control) | 1.2 fold enrichment (6-mer frequency, TF over GST control)
TTTATT | 1.21 fold enrichment (6-mer frequency, TF over GST control) | 1.44 fold enrichment (6-mer frequency, TF over GST control) | 1.21 fold enrichment (6-mer frequency, TF over GST control) | 1.2 fold enrichment (6-mer frequency, TF over GST control) | 1.31 fold enrichment (6-mer frequency, TF over GST control) | 1.24 fold enrichment (6-mer frequency, TF over GST control) | 1.33 fold enrichment (6-mer frequency, TF over GST control) | 1.28 fold enrichment (6-mer frequency, TF over GST control)
AAGTGT | 1.24 fold enrichment (6-mer frequency, TF over GST control) | 1.2 fold enrichment (6-mer frequency, TF over GST control) | 1.38 fold enrichment (6-mer frequency, TF over GST control) | 1.32 fold enrichment (6-mer frequency, TF over GST control) | 1.42 fold enrichment (6-mer frequency, TF over GST control) | 1.43 fold enrichment (6-mer frequency, TF over GST control) | 1.23 fold enrichment (6-mer frequency, TF over GST control) | 1.35 fold enrichment (6-mer frequency, TF over GST control)
